In PubChem BioAssay:
Results filed as inconclusive are left out. Active and inactive are the calls of the source.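 Rule for the calls, unless noted: active = normalized viability below 100% at a tested concentration; inactive = the rest.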

Assays:
[1] = growth inhibition of DIPG glioma cells, dose response, cell-based, SU-DIPG-XVII, MIPE5.0, CellTiter-Glo, qHTS (AID 1347060; cut-off not given, nearly all actives have AC50 up to about 26 µM;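 for AC50: cells exposed to compound for 48 hours before viability readout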); conditions: SU-DIPG-XVII viability, CellTiter-Glo ATP luminescence
[2] = growth inhibition of DIPG glioma cells, dose response, cell-based, SU-DIPG-XIII, MIPE4.0, CellTiter-Glo, qHTS (AID 1347061; cut-off not given, nearly all actives have AC50 up to about 37 µM;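 note: cells exposed to compound for 48 hours before readout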); conditions: SU-DIPG-XIII viability, CellTiter-Glo ATP luminescence
[3] = growth inhibition of DIPG glioma cells, dose response, cell-based, JHH-DIPG-1, MIPE4.0, CellTiter-Glo, qHTS (AID 1347062; cut-off not given, nearly all actives have AC50 up to about 27 µM;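 for AC50: cells exposed to compound for two days before readout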); conditions: JHH-DIPG-1 viability, CellTiter-Glo ATP luminescence
[4] = growth inhibition of DIPG glioma cells, dose response, cell-based, SU-DIPG-IV, MIPE4.0, CellTiter-Glo, qHTS (AID 1347063; cut-off not given, nearly all actives have AC50 up to about 30 µM;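 note: compound exposure lasted 48 hours before the viability readout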); conditions: SU-DIPG-IV viability, CellTiter-Glo ATP luminescence
[5] = viability loss in pontine glioma line – cell-based, SU-DIPG-XXV, MIPE5.0, CellTiter-Glo, qHTS, dose response (AID 1347065; cut-off not given, nearly all actives have AC50 up to about 26 µM;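 note: cells exposed to compound for 48 hours before ATP readout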); conditions: CellTiter-Glo ATP luminescence
[6] = SU-DIPG-VI glioma cell viability, MIPE4.0 library, CellTiter-Glo luminescence, qHTS (AID 1347066; cut-off not given, nearly all actives have AC50 up to about 30 µM;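 note: cells exposed to compound for 48 hours before readout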); conditions: CellTiter-Glo ATP luminescence
[7] = sensitizers of A549 cells to miR-34 induction, primary screen, imaging, A549 dox-inducible miR-34, nuclei and caspase counts (AID 1347080;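 active = compounds whose cell count with miR-34 switched on is under 0.7 times the count with it off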); conditions: A549 miR-34 inducible, Hoechst nuclei count, 48 h
[8] = modifiers of HSF1 nuclear foci, imaging, Selleck Cancer Library (AID 1347162; in the data active = plate-normalised HSF1 focus index below about 0.46); conditions: human cells, at 10 µM; SSMD: measured here: HSF1 foci SSMD mean; cell count: measured here: cell number; plate-normalised HSF1 focus index: stronger effect = lower value
[9] = survival rescue of mitochondrial mutant cells in low glucose, primary screen, MELAS cybrids, Rieske KO mouse fibroblasts, CellTiter-Glo (AID 1508586;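 active = mean z-score across replicates of 1.96 or higher in either the MELAS or the Rieske mutant cell line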;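 note: z relative to plate mean and SD of compound and empty wells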)
[10] = ovarian cancer cell viability with rucaparib, profiling panel, oncology-focused library, rucaparib conditional (AID 1508598); conditions: patient-derived ovarian cancer cells, CellTiter-Glo viability, 144 h, stronger effect = lower value
[11] = JHH-DIPG-1 glioma cell viability, MIPE5.0 library, CellTiter-Glo luminescence, qHTS (AID 1347067; cut-off not given, nearly all actives have AC50 up to about 26 µM;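 note: cells exposed to compound for 48 hours before readout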); conditions: JHH-DIPG-1 glioma viability, CellTiter-Glo ATP luminescence
[12] = SU-DIPG-XXV glioma cell viability, MIPE5.0 library, qHTS (AID 1347068; cut-off not given, nearly all actives have IC50 up to about 30 µM)
[13] = stronger effect = lower value, cell number ratio, induced over uninduced
[14] = measured here: relative caspase fold change +Dox/-Dox
[15] = measured here: total cells with miR-34 induction, stronger effect = lower value
[16] = measured here: total cells without miR-34 induction
[17] = MELAS cybrid survival, CellTiter-Glo 48 h, stronger effect = higher value
[18] = Rieske KO mouse fibroblast survival, CellTiter-Glo 72 h

O=C(NCCCNc1nc(Nc2cccc(NC(=O)N3CCCC3)c2)ncc1I)c1cccs1
2780: cell count [7, 15]
-3.5: SSMD [8]
2940: cell count [7, 16]
1.03: fold change [7, 14]
-0.479: z-score [9, 18]
7460: cell count [8]
inactive: fold change [7, 13] 0.948 | plate-normalised HSF1 focus index [8] 0.877 | z-score [9, 17] -0.385 | viability ([10]; at 0.000305 µM, OCI-C5x cells, with rucaparib 10 µM, 100% = cells with rucaparib alone) 115% | viability ([10]; at 0.000305 µM, OCI-C5x cells, without rucaparib) 106% | viability ([10]; at 0.00122 µM, OCI-C5x cells, with rucaparib 10 µM, 100% = cells with rucaparib alone) 116% | viability ([10]; at 0.00122 µM, OCI-C5x cells, without rucaparib) 102% | viability ([10]; at 0.00488 µM, OCI-C5x cells, with rucaparib 10 µM, 100% = cells with rucaparib alone) 110% | viability ([10]; at 0.00488 µM, OCI-P5x cells, without rucaparib) 103% | viability ([10]; at 0.0195 µM, OCI-C5x cells, with rucaparib 10 µM, 100% = cells with rucaparib alone) 112% | viability ([10]; at 0.0195 µM, OCI-C5x cells, without rucaparib) 102% | viability ([10]; at 0.0195 µM, OCI-P5x cells, with rucaparib 20 µM, 100% = cells with rucaparib alone) 104% | viability ([10]; at 0.0195 µM, OCI-P5x cells, without rucaparib) 101% | viability ([10]; at 0.0781 µM, OCI-C5x cells, with rucaparib 10 µM, 100% = cells with rucaparib alone) 123% | viability ([10]; at 0.0781 µM, OCI-C5x cells, without rucaparib) 112% | viability ([10]; at 0.0781 µM, OCI-P5x cells, without rucaparib) 106% | viability ([10]; at 0.313 µM, OCI-C5x cells, with rucaparib 10 µM, 100% = cells with rucaparib alone) 137% | viability ([10]; at 0.313 µM, OCI-C5x cells, without rucaparib) 120% | viability ([10]; at 1.25 µM, OCI-C5x cells, with rucaparib 10 µM, 100% = cells with rucaparib alone) 122% | viability ([10]; at 1.25 µM, OCI-C5x cells, without rucaparib) 120% | viability ([10]; at 5 µM, OCI-C5x cells, without rucaparib) 127%
active: AC50 [1] 16.6 µM | AC50 [2] 20.9 µM | AC50 [3] 23.5 µM | AC50 [4] 14.8 µM | AC50 [5] 3.72 µM | AC50 [6] 20.9 µM | viability ([10]; at 0.000305 µM, OCI-P5x cells, with rucaparib 20 µM, 100% = cells with rucaparib alone) 91.2% | viability ([10]; at 0.000305 µM, OCI-P5x cells, without rucaparib) 89.1% | viability ([10]; at 0.00122 µM, OCI-P5x cells, with rucaparib 20 µM, 100% = cells with rucaparib alone) 97.1% | viability ([10]; at 0.00122 µM, OCI-P5x cells, without rucaparib) 94.8% | viability ([10]; at 0.00488 µM, OCI-C5x cells, without rucaparib) 97.8% | viability ([10]; at 0.00488 µM, OCI-P5x cells, with rucaparib 20 µM, 100% = cells with rucaparib alone) 97.7% | viability ([10]; at 0.0781 µM, OCI-P5x cells, with rucaparib 20 µM, 100% = cells with rucaparib alone) 99.5% | viability ([10]; at 0.313 µM, OCI-P5x cells, with rucaparib 20 µM, 100% = cells with rucaparib alone) 98.3% | viability ([10]; at 0.313 µM, OCI-P5x cells, without rucaparib) 99.8% | viability ([10]; at 1.25 µM, OCI-P5x cells, with rucaparib 20 µM, 100% = cells with rucaparib alone) 85.2% | viability ([10]; at 1.25 µM, OCI-P5x cells, without rucaparib) 99.1% | viability ([10]; at 5 µM, OCI-C5x cells, with rucaparib 10 µM, 100% = cells with rucaparib alone) 76.6% | viability ([10]; at 5 µM, OCI-P5x cells, with rucaparib 20 µM, 100% = cells with rucaparib alone) 68.2% | viability ([10]; at 5 µM, OCI-P5x cells, without rucaparib) 91.4%

CC(C)(F)C[C@H](N[C@@H](c1ccc(-c2ccc(S(C)(=O)=O)cc2)cc1)C(F)(F)F)C(=O)NC1(C#N)CC1
inactive: outcome [1] | outcome [2] | outcome [3] | outcome [4] | outcome [5] | outcome [6] | outcome [11] | outcome [12]

COC1CCC(N(C(=O)C2CCC(C)CC2)c2cc(C3=CCCCC3)sc2C(=O)O)CC1 (centres undefined)
inactive: outcome [1] | outcome [2] | outcome [3] | outcome [4] | outcome [5] | outcome [11] | outcome [12]

C1Cc2[nH]nc(-c3nn[nH]n3)c2C1
inactive: outcome [1] | outcome [2] | outcome [3] | outcome [4] | outcome [5] | outcome [6] | outcome [11] | outcome [12]

CC(C)n1cnc2c(NCCc3ccc(O)cc3)nc(-c3csc4ccccc34)nc21
0.471: fold change [7, 14]
6480: cell count [7, 15]
7140: cell count [7, 16]
active: AC50 [1] 18.6 µM | AC50 [2] 7.43 µM | AC50 [3] 18.7 µM | AC50 [4] 10.5 µM | AC50 [5] 18.6 µM | AC50 [6] 20.9 µM | AC50 [11] 13.2 µM
inactive: outcome [12] | fold change [7, 13] 0.908 | z-score [9, 17] -0.0908
0.499: z-score [9, 18]
